# Reference: PubChem BioAssay (EPA / NIEHS)
# Values joined by “and” are separate entries in the source; they are usually repeats but may differ in a detail not shown here. Equal entries are not always repeated. Records with an inconclusive call do not appear. Some compounds were tested as several samples or in several runs, with calls that do not always agree. Active and inactive are the calls of the source. Rule for the calls: active = hit-call score of the fitted dose curve at least 0.9, where 1 is the maximum; inconclusive = response in the unintended direction; inactive = score below 0.9.
# Tests used:
# [1] = target: Cellular tumor antigen p53 (Homo sapiens) (UniProt P04637); test: TOX21_p53_BLA_p5_ratio: Tox21 HCT-116 p53 Agonism Beta-lactamase Assay, Ratio, Phase 5 (AID 2283599)
# How it was run: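 Beta-lactamase reporter ratio (blue 460 nm over green 530 nm, 405 nm excitation) after 2 h CCF4-AM loading, in HCT-116 cells exposed 16 h at 37 C to compounds pinned at 217-fold dilution. Increases relative to DMSO baseline scored.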
# [2] = TOX21_p53_BLA_p5_viability: Viability Assessment in the Tox21 HCT-116 p53 Agonism Beta-lactamase Assay, Phase 5 (AID 2283600)
# How it was run: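 Workflow: seed 4000 cells per well, wait 5 h, add compounds (DMSO, 217-fold dilution), incubate 16 h, load CCF4-AM 2 h, add CellTiter-Glo, read luminescence after 30 min.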
# [3] = target: Cellular tumor antigen p53 (Homo sapiens) (UniProt P04637); test: TOX21_p53_BLA_p4_ratio: Tox21 HCT-116 p53 Agonism Beta-lactamase Assay, Ratio, Phase 4 (AID 2283601)
# How it was run: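 Signal is the blue/green (460nm/530nm) ratio of cleaved versus uncleaved CCF4-AM substrate, read after 2 h substrate loading. Cells were HCT116 carrying the p53-responsive beta-lactamase reporter, dosed 16 h at 37C, 5% CO2; CellTiter-Glo measured in parallel.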
# [4] = Tanguay_ZF_120hpf_MORT_legacy: (Legacy) Oregon State University Tanguay Lab 120 Hour Post-fertilization zebrafish Assay for Mortality (AID 2283633);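 for AC50: fitted as increase in binary mortality versus DMSO negative control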
# How it was run: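 5D WT zebrafish, chorion removed 4 hpf; 1 embryo/well from 6 hpf; static exposure to 120 hpf, 28C, dark, sealed. Final DMSO 0.64%. Readout: binary mortality, brightfield, 24 + 120 hpf; DMSO as negative control.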
# [5] = Tanguay_ZF_120hpf_YSE_legacy: (Legacy) Oregon State University Tanguay Lab 120 Hour Post-fertilization zebrafish Assay for Yolk Sac Edema (AID 2283634)
# How it was run: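 Dechorionate (pronase, 4 hpf) → place one 6 hpf embryo per well → static compound exposure, sealed and foil-covered, 28C, to 120 hpf → record yolk sac edema as present or absent. Final DMSO 0.64%.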
# [6] = Tanguay_ZF_120hpf_AXIS_legacy: (Legacy) Oregon State University Tanguay Lab 120 Hour Post-fertilization zebrafish Assay for Body Axis Malformation (AID 2283635)
# How it was run: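 Chorion is removed with pronase at 4 hpf, then single 6 hpf embryos are dosed (final DMSO 0.64%) and held statically at 28C in sealed, foil-covered plates. At 120 hpf body axis malformation is recorded as present or absent.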
# [7] = Tanguay_ZF_120hpf_EYE_legacy: (Legacy) Oregon State University Tanguay Lab 120 Hour Post-fertilization zebrafish Assay for Eye Malformation (AID 2283636);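 note: binary presence or absence of eye malformation scored by brightfield in 120 hpf larvae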
# How it was run: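 Binary brightfield scoring of eye defects at 120 hpf after static exposure from 6 hpf of single pronase-dechorionated wild-type embryos (28C, 0.64% DMSO). Non-mortality endpoints omitted where embryos died; fit vs DMSO.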
# [8] = Tanguay_ZF_120hpf_JAW_legacy: (Legacy) Oregon State University Tanguay Lab 120 Hour Post-fertilization zebrafish Assay for Jaw Malformation (AID 2283638)
# How it was run: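 Steps: dechorionate 4 hpf embryos (pronase); plate 1/well at 6 hpf; add test chemical, 0.64% DMSO final; seal, cover, hold at 28C statically to 120 hpf; score jaw defect presence/absence microscopically. Dead embryos not scored.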
# [9] = Tanguay_ZF_120hpf_OTIC_legacy: (Legacy) Oregon State University Tanguay Lab 120 Hour Post-fertilization zebrafish Assay for Otic Vesicle Malformation (AID 2283639)
# How it was run: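 Statically exposed wild-type 5D zebrafish embryos, kept sealed and dark at 28C through 120 hours post fertilization, were examined by brightfield microscopy for otic vesicle defects. Responses were recorded as present or absent and analysed relative to DMSO.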
# [10] = Tanguay_ZF_120hpf_SNOU_legacy: (Legacy) Oregon State University Tanguay Lab 120 Hour Post-fertilization zebrafish Assay for Snout Malformation (AID 2283637)
# How it was run: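 Binary snout-malformation call at 120 hpf in wild-type 5D embryos, chorion removed by pronase, under static exposure from 6 hpf at 28C (0.64% DMSO). Embryos dying by 24 or 120 hpf excluded.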
# Chain of Cellular tumor antigen p53 (Homo sapiens) (P04637 whole entry, looked up): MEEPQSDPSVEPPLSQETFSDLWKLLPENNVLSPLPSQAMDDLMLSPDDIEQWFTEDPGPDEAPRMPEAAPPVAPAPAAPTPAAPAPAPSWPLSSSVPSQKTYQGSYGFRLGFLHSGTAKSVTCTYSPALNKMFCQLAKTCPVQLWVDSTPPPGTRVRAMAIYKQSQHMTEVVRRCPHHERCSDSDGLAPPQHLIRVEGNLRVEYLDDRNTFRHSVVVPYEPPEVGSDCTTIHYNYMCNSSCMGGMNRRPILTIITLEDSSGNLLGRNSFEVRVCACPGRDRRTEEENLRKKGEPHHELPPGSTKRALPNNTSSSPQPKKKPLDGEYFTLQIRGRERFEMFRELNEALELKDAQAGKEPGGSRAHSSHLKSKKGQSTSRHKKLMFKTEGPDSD
structure (smiles),measurement,setting,value
CCCCCCCC(=O)N(C)C,outcome,[1],inactive
same,outcome,[2],inactive
same,outcome,[3],inactive
COc1ccc(OC)cc1,outcome,[1],inactive
same,outcome,[2],inactive
same,outcome,[3],inactive
C=CCS(=O)(=O)O,outcome,[1],inactive
same,outcome,[2],inactive
same,outcome,[3],inactive
CC(=O)c1ccc(O)cc1,outcome,[1],inactive
same,outcome,[2],inactive
same,outcome,[3],inactive
CCC(C)(C)C1CCC(=O)CC1,outcome,[1],inactive
same,outcome,[2],inactive
same,outcome,[3],inactive
Nc1cc([N+](=O)[O-])ccc1C(=O)O,outcome,[1],inactive
same,outcome,[2],inactive
same,outcome,[3],inactive
Cc1ccc(C(C)(C)O)cc1,outcome,[1],inactive
same,outcome,[2],inactive
same,outcome,[3],inactive
CCOc1ccc(NC(C)=O)cc1,outcome,[1],inactive
same,outcome,[2],inactive
same,outcome,[3],inactive
CC1=CCC(C(C)(C)O)CC1 (stereo not drawn),outcome,[1],inactive
same,outcome,[2],inactive
same,outcome,[3],inactive
COC(=O)c1cccc(C(=O)OC)c1,outcome,[1],inactive
same,outcome,[2],inactive
same,outcome,[3],inactive
O=C(C=Cc1ccccc1)OCCCc1ccccc1,outcome,[1],inactive
same,outcome,[2],inactive
same,outcome,[3],inactive
CC(=O)Oc1c(C)c(C)c2c(c1C)CC[C@@](C)(CCC[C@H](C)CCC[C@H](C)CCCC(C)C)O2,outcome,[1],inactive
same,outcome,[2],inactive
same,outcome,[3],inactive
CCCCCCCCCCCCS,outcome,[1],inactive
same,outcome,[2],inactive
same,outcome,[3],inactive
O=C(Nc1cccc(Cl)c1)OCC#CCCl,AC50,[1],14.1 µM (active)
same,outcome,[2],inactive
same,AC50,[3],19.6 µM (active)
CCCCCCOc1ccc(O)cc1,AC50,[1],52.4 µM (active)
same,outcome,[2],inactive
same,AC50,[3],72.5 µM (active)
C[Si]1(C)N[Si](C)(C)N[Si](C)(C)N1,outcome,[1],inactive
same,outcome,[3],inactive
C/C=C(\C)C(=O)OC/C=C(\C)CCC=C(C)C,outcome,[1],inactive
same,outcome,[3],inactive
CCCCCCCC1CCCC1=O (stereo not drawn),outcome,[1],inactive
same,outcome,[2],inactive
same,outcome,[3],inactive
C=C(C)C(=O)OCCC(C)OC(=O)C(=C)C (stereo not drawn),outcome,[1],inactive
same,outcome,[3],inactive
Nc1ccc(O)c(N)c1,outcome,[1],inactive
same,outcome,[3],inactive
CC(O)COCC(C)O (stereo not drawn),outcome,[1],inactive
same,outcome,[2],inactive
same,outcome,[3],inactive
CCCCCC1C(=O)CCC1CC(=O)OC (stereo not drawn),outcome,[1],inactive
same,outcome,[2],inactive
same,outcome,[3],inactive
CCCCCC1CCC(=O)O1 (stereo not drawn),outcome,[1],inactive
same,outcome,[3],inactive
C=C(C)C(N)=O,outcome,[1],inactive
same,outcome,[2],inactive
same,outcome,[3],inactive
same,outcome,[4],inactive
same,outcome,[5],inactive
same,outcome,[6],inactive
same,outcome,[7],inactive
same,outcome,[8],inactive
same,outcome,[9],inactive
NC(=O)NC(N)=O,outcome,[1],inactive
same,outcome,[2],inactive
same,outcome,[3],inactive
CC(C)COC(=O)c1ccccc1O,outcome,[1],inactive
same,outcome,[2],inactive
same,outcome,[3],inactive
C#C[C@]1(O)CC[C@H]2[C@@H]3CCc4cc(O)ccc4[C@H]3CC[C@@]21C,AC50,[1],11.7 µM (active) and 13.9 µM (active) and 7.67 µM (active)
same,AC50,[3],6.65 µM (active) and 13.5 µM (active) and 8.18 µM (active)
same,outcome,[4],inactive
same,outcome,[5],inactive
same,outcome,[7],inactive
same,outcome,[10],inactive
same,outcome,[8],inactive
same,outcome,[9],inactive
CC1(C)CC(=O)CC(C)(C)N1,outcome,[1],inactive
same,outcome,[3],inactive
CC(C)(O)CCc1ccccc1,outcome,[1],inactive
same,outcome,[3],inactive
CCCCC(CC)COCCO (stereo not drawn),outcome,[1],inactive
same,outcome,[3],inactive
CCCCCCCCCOS(=O)(=O)O,outcome,[1],inactive
same,outcome,[2],inactive
same,outcome,[3],inactive
CC(=O)C1C(=O)C=C(C)OC1=O (stereo not drawn),outcome,[1],inactive
same,outcome,[3],inactive
CC1(C)CC(N)CC(C)(CN)C1 (stereo not drawn),outcome,[1],inactive
same,outcome,[2],inactive
same,outcome,[3],inactive
CC(=O)C1=C(C)[C@@H]2C[C@@]3(C1)[C@H](C)CC[C@H]3C2(C)C,outcome,[1],inactive
same,outcome,[2],inactive
same,outcome,[3],inactive
CCCCCC#CC(=O)OC,outcome,[1],inactive
same,outcome,[3],inactive
CCOC(=O)COC(=O)c1ccccc1C(=O)OCC,outcome,[1],inactive
same,outcome,[3],inactive
CC/C(=C(\c1ccccc1)c1ccc(OCCN(C)C)cc1)c1ccccc1,AC50,[1],75.4 µM (active) [middle of 4 runs]
same,AC50,[2],64.3 µM (active) [middle of 4 runs]
same,AC50,[3],40 µM (active) and 84.5 µM (active) and 42 µM (active)
same,outcome,[3],inactive
same,AC50,[4],31.4 µM (active)
same,outcome,[4],inactive
same,outcome,[5],inactive
same,outcome,[6],inactive
same,outcome,[10],inactive
same,outcome,[9],inactive
CC(=O)CC(=O)N(C)C,outcome,[1],inactive
same,outcome,[3],inactive
C=CC(=O)OCCCCCC,outcome,[1],inactive
same,outcome,[3],inactive
S=c1[nH][nH]c(=S)s1,outcome,[1],inactive
same,outcome,[3],inactive
N=C1N=C(N)c2ccccc21,AC50,[1],13.3 µM (active)
same,outcome,[2],inactive
same,outcome,[3],inactive
CCCCN(CCCC)CCCCCCN(CCCC)CCCC,outcome,[1],inactive
same,outcome,[3],inactive
CCCCCc1cccc(=O)o1,outcome,[1],inactive
same,outcome,[3],inactive
Cc1ccncc1,outcome,[1],inactive
same,outcome,[2],inactive
same,outcome,[3],inactive
c1ccc(-c2nn[nH]n2)cc1,outcome,[1],inactive
same,outcome,[3],inactive
CCCCOCCOCCO,outcome,[1],inactive
same,outcome,[2],inactive
same,outcome,[3],inactive
same,outcome,[4],inactive
same,outcome,[5],inactive
same,outcome,[6],inactive
same,outcome,[7],inactive
same,outcome,[10],inactive
same,outcome,[8],inactive
same,outcome,[9],inactive
CC(C)CCOC(=O)CC(C)C,outcome,[1],inactive
same,outcome,[3],inactive
CCCCOCCOCCOCCO,outcome,[1],inactive
same,outcome,[3],inactive
O=C(c1ccc(OCCN2CCCCC2)cc1)c1c(-c2ccc(O)cc2)sc2cc(O)ccc12,AC50,[1],72.8 µM (active) and 81.5 µM (active) and 36.2 µM (active)
same,AC50,[2],77.6 µM (active) and 87.9 µM (active) and 41.9 µM (active)
same,AC50,[3],69.6 µM (active) and 69.3 µM (active) and 36.5 µM (active)
same,outcome,[4],inactive
same,outcome,[5],inactive
same,outcome,[6],inactive
same,outcome,[7],inactive
same,outcome,[10],inactive
